The values that follow come from PubChem BioAssay (NCATS).

Records with an inconclusive call do not appear. The source made the active and inactive calls. Calls come from the whole dose curve; as a rule, active = well fitted activation curve with a large enough effect in the signal ratio, with a control signal flat (not every such curve was filed as active); inconclusive = small, poorly fitted or top-dose-only effect, or effect the other way, or a change in a side signal; inactive = flat fitted curve, though single readings scatter; the % refers to the signal ratio.
Potency is the fitted concentration of half-maximal effect.

This assay is described as follows: qHTS Assay for Identification of Small Molecule Agonists for Hypoxia Response Element Signaling Pathway (AID 914). For activation: % of control where 0% means no effect. Conditions: ME-180 (cervical carcinoma) HRE-bla reporter, beta-lactamase ratio, CoCl2, 17 h; activation: active compounds read high. From the text: NIH Molecular Libraries Screening Centers Network [MLSCN]
NIH Chemical Genomics Center [NCGC]
Hypoxia-inducible factor-1 (HIF-1) is the major hypoxia-regulated transcription factor that controls cellular responses to low oxygen concentration. HIF-1 is composed of two subunits: hypoxia responsive HIF-1 alpha and constitutively expressed HIF-1 beta, which is also known as aryl hydrocarbon receptor nuclear translocator. During hypoxic conditions, HIF-1 alpha heterodimerizes with HIF-1 beta and translocates into the nucleus where the HIF-1 complex binds to the hypoxia-response element (HRE) and activates expression of target genes such as VEGF (vascular endothelial growth factor). HIF-1 alpha protein levels are elevated in many solid tumors, including those of the cervix and brain. Within tumors, cells that are the greatest distance from blood vessels and therefore the most hypoxic express the highest levels of HIF-1 alpha. Therapeutic blockade of the HIF-1 signaling pathway in cancer cells therefore provides an attractive strategy for development of anticancer drugs.
Using a beta-lactamase reporter-gene under control of the hypoxia response element, a cell-based assay [CellSensor(TM) HRE-bla ME-180 developed by Invitrogen Corp.] was used to measure hypoxia-induced signaling. Library compounds were measured for their ability to positively modulate the action of EC50 CoCl2 on reporter gene activity. Compounds were screened in a titration series in 1536-well format. Positive modulators were identified based on the AC50 values derived from the screening data.
NCGC Assay Protocol Summary:
2500 cells/5uL in Opti-MEM medium containing 0.5% dialyzed FBS, 0.1 mM NEAA, 1 mM sodium pyruvate and 10 mM HEPES was dispensed into 1536-well plates and cells were cultured at 37 degrees Celsius overnight. Next day 23 nL of compounds or DMSO were delivered to each well using a pin tool, and 1uL of EC50 level of CoCl2, or EC100 level of CoCl2, or assay medium was added. And then the plates were incubated at 37 degrees Celsius for 17 hours. 1 uL of CCF4-dye mixture was added to each well. After incubated at room temperature for 2.5 hours the plates were measured on an EnVision plate reader at Excitation 405nm, Emission1=460nm and Emission 2=530nm. The %Activity was determined from the ratio of 460nm/530nm.
(In general: qHTS replaces the single test concentration by a dilution series.)
Consider `Cc1cnc(CNc2ncnc3ccc(-c4c(C)noc4C)cc23)cn1`, for which the Potency was 3.98 µM (active).

With `COCCn1c(=O)c(-c2cccc(C#N)c2)nc2cnc(OC)nc21`, the activation was -7.08% (inactive).

Consider `CC(=O)NCCNc1nc(-c2ccccc2Cl)nc2ccccc12`, for which the activation was 19.9% (inactive).

`CCNc1ncc2nc(-c3ccccc3)c(=O)n(Cc3cccs3)c2n1`: the Potency is 3.16 µM (active).

In the case of `CN1CCN(c2ncc3nc(CCc4ccccc4)c(=O)n(C4CC4)c3n2)CC1`, the activation is -5.15% (inactive).

With `CN(C)c1ncc2nc(-c3cccs3)c(=O)n(C[C@H]3CCCO3)c2n1`, the activation is -3.72% (inactive).

With `O=c1c(-c2cc(F)cc(F)c2)nc2cnc(N3CCOCC3)nc2n1C1CC1`, the Potency is 1.58 µM (active).

Turning to `Cn1c(=O)c(-c2ccc(Cl)cc2)nc2cnc(N3CCOCC3)nc21`, the Potency was 2.51 µM (active).

Consider `O=c1c(-c2ccc(F)cc2)nc2cnc(N3CCNCC3)nc2n1C1CC1`, for which the Potency was 2.51 µM (active).

In the case of `COc1ccc(Oc2ncc3nc(-c4ccc(OC)cc4)c(=O)n(C4CC4)c3n2)cc1`, the activation was 12.9% (inactive).

Turning to `CN1CCN(c2ncncc2-c2ccccc2C(F)(F)F)CC1`, the activation was 5.49% (inactive).

As to `COc1ccccc1-c1cncnc1NCCN1CCOCC1`, the Potency was 2.51 µM (active).

As for `CN1CCN(c2ncc3nc(-c4cc(F)cc(F)c4)c(=O)n(CCc4ccccc4)c3n2)CC1`, the Potency is 3.16 µM (active).

As for `Clc1ccccc1-c1nc(N2CCNCC2)c2ccccc2n1`, the activation was 16.5% (inactive).

As to `COc1ccc(-n2c(=O)c(-c3ccc(F)cc3)nc3cnc(N4CCOCC4)nc32)cc1`, the Potency was 3.16 µM (active).

With `COCCn1c(=O)c(-c2ccc(Cl)cc2)nc2cnc(Nc3ccccc3)nc21`, the Potency is 2.51 µM (active).

Turning to `COCCn1c(=O)c(-c2cn(C)c3ccccc23)nc2cnc(N3CCNCC3)nc21`, the Potency is 3.16 µM (active).

`CN(C)c1ncc2nc(-c3ccccc3)c(=O)n(-c3ccccc3)c2n1`: the Potency is 0.631 µM (active).

`N#Cc1cccc(NC(=O)N2CCC3(CC2)CCN(C(=O)c2csnn2)CC3)c1`: the activation is -0.636% (inactive).

Turning to `COCC(=O)N1CCC[C@@]2(CCN(Cc3ccccc3OC)C2)C1`, the activation was -5.2% (inactive).

Take `Cc1ccccc1-c1nc(NC2CCNCC2)c2ccccc2n1`: the activation is 12.4% (inactive).

With `N#Cc1cccc(-c2nc3cnc(N4CCOCC4)nc3n(C3CC3)c2=O)c1`, the Potency is 3.16 µM (active).

For `COc1cccc(Cn2c(=O)c(-c3cc(F)cc(F)c3)nc3cnc(N(C)C)nc32)c1`, the Potency is 0.398 µM (active).

Consider `COCCn1c(=O)c(-c2ccccc2)nc2cnc(OC)nc21`, for which the activation is -14.2% (inactive).

Consider `O=C(Nc1cccc(F)c1)N1CC[C@@]2(CCCNC2)C1`, for which the activation was 0.832% (inactive).

As for `CN1CCN(c2ncc3nc(-c4cc(F)cc(F)c4)c(=O)n(Cc4cccs4)c3n2)CC1`, the Potency was 3.16 µM (active).

As to `CCNc1ncc2nc(-c3cn(C)c4ccccc34)c(=O)n(Cc3cccc(OC)c3)c2n1`, the Potency was 1.58 µM (active).

Consider `COc1ccc(NC(=O)N2CC3(CCN(C(C)=O)CC3)C2)cc1`, for which the activation was -8.17% (inactive).

`CNc1ncncc1-c1ccccc1OC`: the activation was 5.66% (inactive).

Consider `Cc1noc(C)c1-c1cc(N(C)C)ncn1`, for which the activation was 0.655% (inactive).

In the case of `Cc1cccc(CNc2nc(-c3ccc4c(c3)OCO4)nc3ccccc23)c1`, the activation was 6.93% (inactive).

As to `COCC(=O)N1CCC[C@@]2(CCN(C(=O)Nc3cccc(F)c3)C2)C1`, the activation was 8.24% (inactive).

On to `CCNc1ncc2nc(-c3cn(C)c4ccccc34)c(=O)n(-c3ccc(OC)cc3)c2n1`, for which the activation was -6.54% (inactive).

With `CC(C)NC(=O)N1CC2(CCN(C(=O)c3ccco3)CC2)C1`, the activation is 0.544% (inactive).

In the case of `COc1ccc(-c2nc3cnc(Nc4ccccc4)nc3n(Cc3cccs3)c2=O)cc1`, the Potency is 3.16 µM (active).

Turning to `CN(C)c1ccc(-c2nccc(NCCN3CCOCC3)n2)cc1`, the activation is -5.52% (inactive).

Consider `COc1ccccc1CNc1ncncc1-c1cccc(C#N)c1`, for which the activation is -9.43% (inactive).

For the molecule `CC(C)NC(=O)N1CCC2(CC1)CCN(C(=O)c1cc(C(F)(F)F)cc(C(F)(F)F)c1)CC2`, the activation was 9.62% (inactive).

For `N#CCCn1c(=O)c(-c2cccs2)nc2cnc(OCc3ccccc3)nc21`, the Potency was 3.16 µM (active).

On to `COc1ncc2nc(-c3cccs3)c(=O)n(-c3ccccc3)c2n1`, for which the Potency is 3.16 µM (active).
